This passage reports growth inhibition results from PubChem BioAssay (NCI).

The nature of the assay: NCI Yeast Anticancer Drug Screen. Data for the bub3 strain (AID 167). The note with it: S. cerevisiae bub3 mutant strain, stronger effect = higher value. The protocol:
Growth inhibition of yeast strains with defined genetic alterations is measured as a screen for potential anti-cancer activity. Selected strains with alterations in DNA damage repair or cell cycle control were exposed to compounds and growth inhibition was measured relative to vehicle treated controls. The strain used in this assay is bub3

The mark [1] stands for this setting: at 5.0 µM (retest, dose inferred, filed as 0.5).
Where [2] appears, read: at 50.0 µM (retest, dose inferred, filed as 5.0).

“And” between values parts separate entries of the source, which are not always exact repeats. Identical values can stand only once. Compounds without any hit were thinned out: in the full panel of roughly 79,000, 15% have a hit. Unmarked numbers belong to inactive results. The source made the active and inactive calls. Rule as the data show it: active = growth inhibition above about 70%; inactive = the rest.

Consider `Cc1cc([N+](=O)[O-])c(C)c2c1[nH]c1ccc(O)cc12`, for which the growth inhibition by setting is: under setting [1], 78% (active); under setting [2], 96% (active); (at 50.0 µM) 88.8% (active).
The like results for `CCOC(=O)C(CN)(c1ccccc1)c1ccccc1` were, in that order, -4%, 0% and -1.15%.
Taken in the same sequence, the figures for `O=C1OC(c2ccc(O)cc2)(c2ccc(O)cc2)c2cccc3cccc1c23` were 11%, 99% (active) and 99% (active).
The like results for `O=[N+]([O-])C(/C=C(\Cl)[N+](=O)[O-])=C(Nc1ccccc1)Nc1ccccc1` were, in that order, -33%, 99% (active) and 85.8% (active).
For the compound `O=C(NNc1ccnc2cc(Cl)ccc12)/C(=C/c1ccc2c(c1)OCO2)NC(=O)c1ccccc1`, the growth inhibition reads like this: under setting [1], -9%; under setting [2], 83% (active); (at 50.0 µM) 58.9%.
With `O=C(O)c1ccc(C(c2ccccc2)c2ccccc2)cc1`, the growth inhibition reads like this: under setting [1], -1%; under setting [2], 99% (active); (at 50.0 µM) 98.3% (active).
Taken in the same sequence, the figures for `OCc1ccccc1C(c1ccccc1)c1ccccc1` were 0%, 99% (active) and 91% (active).
Turning to `CC1OC(OC2CC(O)(C(=O)CO)Cc3c(O)c4c(c(O)c32)C(=O)c2ccccc2C4=O)CC(N)C1O` (configuration not stated), the growth inhibition reads like this: under setting [1], 56%; under setting [2], 96% (active); (at 50.0 µM) 89.1% (active).
The like results for `CC(NNC(=S)N1CCN(c2ccccn2)CC1)c1nccc2ccccc12` (configuration not stated) were, in that order, 83% (active), 99% (active) and 6.2%.
On to `O=C1C=CC(=O)C(c2ccc3ccccc3c2)=C1`, for which the growth inhibition under setting [1] was 91% (active), the growth inhibition under setting [2] was 97% (active) and the growth inhibition (at 50.0 µM) was 99% (active).
For `Oc1ccc2ccccc2c1Cc1c(O)ccc2ccccc12`, the growth inhibition runs as follows: under setting [1], -6%; under setting [2], 95% (active); (at 50.0 µM) 16.2% and 48.6%.
For the compound `Cc1cccc2c1Oc1cc(Cl)ccc1C2NC(=O)CCN1CCCCC1` (configuration not stated), the growth inhibition was 16% under setting [1], 20% under setting [2] and -14.7% (at 50.0 µM).
Taken in the same sequence, the figures for `CC1C[C@]2(C)C(=O)Nc3ccccc3[C@@H]2Nc2ccccc21` (some centres not stated) were 20%, 73% (active) and 91.5% (active).
The like results for `C/C(N=NC(=S)N1CCCCCC1)=C1\C=CC=CN1O` were, in that order, 21%, 33% and 69%.
